# According to PubChem BioAssay (EPA / NIEHS):
# Inconclusive results are not listed. Calls of active or inactive are those of the source. Rule for the calls: active = hit-call score of the fitted dose curve at least 0.9, where 1 is the maximum; inconclusive = response in the unintended direction; inactive = score below 0.9.
# Tests used:
# [1] = target: Cytochrome P450 2C19 (Homo sapiens) (UniProt P33261); test: NVS_ADME_hCYP2C19: NovaScreen (NVS) CYP450-related Enzyme Activity (ADME) Assay for human CYP2C19 (AID 2283113);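 note: potency for inhibition seen as loss of fluorescent signal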
# Summary of the method: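 Recombinant insect-cell-expressed enzyme, fluorescent substrate, 1 h after chemical addition, fluorescence intensity. Baseline = acetonitrile vehicle; activity scored as signal loss. Primary HTS single concentration 10 uM, duplicate; actives retested in concentration series.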
# [2] = target: human Beta-secretase (BACE), BACE1 (gene 23621) (UniProt P56817); test: NVS_ENZ_hBACE: NovaScreen (NVS) Enzymatic Assay for human Beta-secretase (BACE) (AID 2283140);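 note: hits are inhibitors that reduce fluorescent substrate signal versus DMSO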
# Summary of the method: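 Enzyme from SF9 cells was incubated 1 hour with compound and fluorogenic substrate, activity read by fluorescence. Single-concentration duplicates at 25 uM preceded concentration-response follow-up; fitting relative to DMSO baseline.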
# [3] = target: human Dual Specificity Protein Phosphatase 3 (DUSP3), DUSP3 (gene 1845) (UniProt P51452); test: NVS_ENZ_hDUSP3: NovaScreen (NVS) Enzymatic Assay for human Dual Specificity Protein Phosphatase 3 (DUSP3) (AID 2283152);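 note: phosphatase activity of recombinant human DUSP3 on a fluorogenic substrate without cells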
# Summary of the method: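 Cell-free fluorescence-intensity enzyme activity assay with recombinant protein and substrate; loss of signal fitted relative to DMSO baseline. Primary screen in duplicate at 25 uM, actives then run in concentration series; measured 0 h after dosing.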
# [4] = target: human Ephrin type-A Receptor 1 (EphA1), EPHA1 (gene 2041) (UniProt P21709); test: NVS_ENZ_hEphA1: NovaScreen (NVS) Enzymatic Assay for human Ephrin type-A Receptor 1 (EphA1) (AID 2283158);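 note: activity is signal loss versus DMSO meaning EphA1 kinase inhibition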
# Summary of the method: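 Recombinant kinase, fluorescent substrate, mobility-shift separation, fluorescence read at 1 h. Single-point duplicates at 25 uM; hits (e.g., ≥30% inhibition) run singleton concentration-response, max 50 uM. DMSO = negative control/baseline.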
# [5] = target: human Matrix Metalloproteinase-9 (MMP9), MMP9 (gene 4318) (UniProt P14780); test: NVS_ENZ_hMMP9: NovaScreen (NVS) Enzymatic Assay for human Matrix Metalloproteinase-9 (MMP9) (AID 2283190);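 note: cell-free recombinant MMP9 protease activity read by fluorescent substrate signal; active means inhibition seen as loss of fluorescence signal versus DMSO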
# Summary of the method: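 Screening concentration 25 uM, duplicate wells, then dose series for confirmation. Cell-free enzymatic reaction measured by fluorescence intensity 1 h post-dosing; decreased signal versus DMSO taken as activity.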
# [6] = target: human Phosphoinositide 3-kinase alpha (PI3Ka), PIK3CA (gene 5290) (UniProt P42336); test: NVS_ENZ_hPI3Ka: NovaScreen (NVS) Enzymatic Assay for human Phosphoinositide 3-kinase alpha (PI3Ka) (AID 2283196)
# Summary of the method: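 Duplicate single-point screen (25 uM), then singleton dose-response (max 50 uM) for compounds meeting the threshold. Cell-free kinase reaction, 1 h; fluorescent mobility-shift readout.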
# [7] = target: human Vascular Endothelial Growth Factor Receptor 1 (VEGFR1), FLT1 (gene 2321) (UniProt P17948); test: NVS_ENZ_hVEGFR1: NovaScreen (NVS) Enzymatic Assay for human Vascular Endothelial Growth Factor Receptor 1 (VEGFR1) (AID 2283226)
# Summary of the method: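 Kinase activity of recombinant human VEGFR1 was read by fluorescence after electrophoretic separation of product from substrate, 1 h post-dosing; initial duplicate single-point testing at 25 uM, followed by concentration-series follow-up, with DMSO as baseline.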
# [8] = target: human Adenosine A2a Receptor (AdoRA2a), ADORA2A (gene 135) (UniProt P29274); test: NVS_GPCR_hAdoRA2a: NovaScreen (NVS) G Protein-Coupled Receptor Assay for human Adenosine A2a Receptor (AdoRA2a) (AID 2283256)
# Summary of the method: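 Compounds screened in duplicate at 25 uM, with actives followed up in concentration series, for displacement of a radioligand from HEK293-derived receptor protein. Bound counts read by filter scintillation at 1.5 hours, DMSO as baseline.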
# [9] = target: D(1A) dopamine receptor (Homo sapiens) (UniProt P21728); test: NVS_GPCR_hDRD1: NovaScreen (NVS) G Protein-Coupled Receptor Assay for human Dopamine Receptor D1 (DRD1) (AID 2283269)
# Summary of the method: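 Extracted HEK293 DRD1 is incubated 1 h with compound and a tritiated or iodinated radioligand, then filtered and counted. Screening runs 25 uM in duplicate with on-plate positive and negative controls.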
# [10] = target: Muscarinic acetylcholine receptor M2 (Homo sapiens) (UniProt P08172); test: NVS_GPCR_hM2: NovaScreen (NVS) G Protein-Coupled Receptor Assay for human Muscarinic, M2 Receptor (AID 2283273)
# Summary of the method: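 Filter-based radiodetection read bound radioligand 1 h after dosing CHO-derived membrane protein. Single-concentration duplicates (25 uM) first, then concentration-response for actives; signal loss versus DMSO scored.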
# [11] = target: human Neurokinin, NK2 Receptor, TACR2 (gene 6865) (UniProt P21452); test: NVS_GPCR_hNK2: NovaScreen (NVS) G Protein-Coupled Receptor Assay for human Neurokinin, NK2 Receptor (AID 2283278);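 note: actives reduce bound radioligand signal relative to DMSO baseline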
# Summary of the method: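 Test chemicals displace a radioligand from receptor prepared from CHO cells in a cell-free format, read after 4 hours by scintillation counting on filters. Screening starts at 25 uM in duplicate, and active chemicals then go to concentration series.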
# [12] = target: human Opioid Receptor Mu (Opiate Mu), OPRM1 (gene 4988) (UniProt P35372); test: NVS_GPCR_hOpiate_mu: NovaScreen (NVS) G Protein-Coupled Receptor Assay for human Opioid Receptor Mu (Opiate Mu) (AID 2283290);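 note: hits lower bound tracer signal versus DMSO meaning displacement of the ligand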
# Summary of the method: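 Here, radioligand binding to CHO-extracted receptor was measured after 2.5 h using filter-based scintillation detection. Initial single-concentration screening used 25 uM in duplicate with plate controls; confirmed actives went to concentration-response testing.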
# [13] = target: rat Adrenergic Receptor, Alpha 2 (Adra2), Non-selective Binding, Adra2a (gene 25083) (UniProt P22909); test: NVS_GPCR_rAdra2_NonSelective: NovaScreen (NVS) G Protein-Coupled Receptor Assay for rat Adrenergic Receptor, Alpha 2 (Adra2), Non-selective Binding (AID 2283299)
# Summary of the method: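 Filter-based scintillation counting of radioligand binding to rat cortical membrane receptors, measured 1.25 hours post-dosing; loss of signal versus DMSO indicates displacement. Initial single-concentration duplicate at 25 uM, then concentration series.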
# [14] = target: Sodium channel protein type 1 subunit alpha (Rattus norvegicus) (UniProt P04774); test: NVS_IC_rNaCh_site2: NovaScreen (NVS) Ion Channel Assay for rat Sodium Channel, Site 2 (NaCh) (AID 2283322);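 note: hit means loss of radioligand binding signal relative to DMSO so AC50 marks displacement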
# Summary of the method: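 Initial duplicate single-point testing at 25 uM, followed by concentration-response runs for actives. Binding of radioligand to rat forebrain membranes quantified after 1 h via filter-based radiodetection.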
# [15] = target: guinea pig Leukotriene D4 Receptor (LTD4), CYSLTR1 (gene 100135514) (UniProt Q2NNR5); test: NVS_GPCR_gLTD4: NovaScreen (NVS) G Protein-Coupled Receptor Assay for guinea pig Leukotriene D4 Receptor (LTD4) (AID 2283248)
# Summary of the method: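 Guinea pig lung membrane preparation; bound radioligand measured by filter scintillation after 1 h, loss of signal versus DMSO marking displacement. Compounds tested at 25 uM in duplicate, hits retested to max 50 uM.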
# [16] = target: rat Thyrotropin Releasing Hormone Receptor (TRH), Trhr (gene 25570) (UniProt Q01717); test: NVS_GPCR_rTRH: NovaScreen (NVS) G Protein-Coupled Receptor Assay for rat Thyrotropin Releasing Hormone Receptor (TRH) (AID 2283329);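 note: hit means lower bound tracer signal versus DMSO baseline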
# Summary of the method: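 Test compounds are screened at 25 uM in duplicate against radioligand binding in rat forebrain membranes, with active pairs followed up over a concentration range. Detection uses filter-based radiodetection after a 4 h exposure.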
# [17] = target: human Phosphodiesterase 10 (PDE10), PDE10A (gene 10846) (UniProt Q9Y233); test: NVS_ENZ_hPDE10: NovaScreen (NVS) Enzymatic Assay for human Phosphodiesterase 10 (PDE10) (AID 2283195)
# Summary of the method: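 Biochemical single-readout PDE10A assay, cell-free, extracted protein. Compounds first screened at 25 uM in duplicate, hits then titrated to 50 uM max. Activity measured after 1 h; loss-of-signal fitted against DMSO negative control.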
# Chain of human Matrix Metalloproteinase-9 (MMP9), MMP9 (gene 4318) (P14780 whole entry, looked up): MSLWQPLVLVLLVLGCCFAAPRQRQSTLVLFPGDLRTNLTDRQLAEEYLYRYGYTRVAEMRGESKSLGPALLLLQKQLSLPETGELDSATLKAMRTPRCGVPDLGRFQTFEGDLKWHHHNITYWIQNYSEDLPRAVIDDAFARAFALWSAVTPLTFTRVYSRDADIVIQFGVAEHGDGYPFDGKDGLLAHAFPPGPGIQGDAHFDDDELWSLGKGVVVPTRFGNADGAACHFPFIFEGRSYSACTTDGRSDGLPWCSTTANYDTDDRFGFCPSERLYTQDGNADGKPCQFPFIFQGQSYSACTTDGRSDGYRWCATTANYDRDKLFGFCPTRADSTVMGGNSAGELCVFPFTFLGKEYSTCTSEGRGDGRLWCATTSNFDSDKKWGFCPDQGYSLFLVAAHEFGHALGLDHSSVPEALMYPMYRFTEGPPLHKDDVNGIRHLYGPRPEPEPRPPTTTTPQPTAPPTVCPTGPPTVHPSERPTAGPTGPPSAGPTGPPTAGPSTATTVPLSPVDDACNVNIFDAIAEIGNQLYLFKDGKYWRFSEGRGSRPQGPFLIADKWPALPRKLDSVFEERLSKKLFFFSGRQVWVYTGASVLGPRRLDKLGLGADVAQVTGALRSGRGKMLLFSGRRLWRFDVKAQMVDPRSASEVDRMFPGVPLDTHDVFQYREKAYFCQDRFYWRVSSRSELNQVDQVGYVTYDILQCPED
# Chain of rat Thyrotropin Releasing Hormone Receptor (TRH), Trhr (gene 25570) (Q01717 whole entry, looked up): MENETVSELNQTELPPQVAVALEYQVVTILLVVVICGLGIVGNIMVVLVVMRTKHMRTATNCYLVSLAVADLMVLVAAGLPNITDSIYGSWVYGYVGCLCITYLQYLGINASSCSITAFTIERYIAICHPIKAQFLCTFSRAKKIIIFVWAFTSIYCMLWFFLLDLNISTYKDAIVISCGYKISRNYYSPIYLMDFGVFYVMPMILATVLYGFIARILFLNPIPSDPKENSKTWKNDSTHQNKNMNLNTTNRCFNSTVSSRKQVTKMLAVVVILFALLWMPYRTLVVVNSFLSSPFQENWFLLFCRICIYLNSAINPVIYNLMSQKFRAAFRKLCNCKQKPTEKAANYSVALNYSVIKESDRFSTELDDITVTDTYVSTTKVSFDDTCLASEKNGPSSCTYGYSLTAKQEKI
# Chain of human Ephrin type-A Receptor 1 (EphA1), EPHA1 (gene 2041) (P21709 whole entry, looked up): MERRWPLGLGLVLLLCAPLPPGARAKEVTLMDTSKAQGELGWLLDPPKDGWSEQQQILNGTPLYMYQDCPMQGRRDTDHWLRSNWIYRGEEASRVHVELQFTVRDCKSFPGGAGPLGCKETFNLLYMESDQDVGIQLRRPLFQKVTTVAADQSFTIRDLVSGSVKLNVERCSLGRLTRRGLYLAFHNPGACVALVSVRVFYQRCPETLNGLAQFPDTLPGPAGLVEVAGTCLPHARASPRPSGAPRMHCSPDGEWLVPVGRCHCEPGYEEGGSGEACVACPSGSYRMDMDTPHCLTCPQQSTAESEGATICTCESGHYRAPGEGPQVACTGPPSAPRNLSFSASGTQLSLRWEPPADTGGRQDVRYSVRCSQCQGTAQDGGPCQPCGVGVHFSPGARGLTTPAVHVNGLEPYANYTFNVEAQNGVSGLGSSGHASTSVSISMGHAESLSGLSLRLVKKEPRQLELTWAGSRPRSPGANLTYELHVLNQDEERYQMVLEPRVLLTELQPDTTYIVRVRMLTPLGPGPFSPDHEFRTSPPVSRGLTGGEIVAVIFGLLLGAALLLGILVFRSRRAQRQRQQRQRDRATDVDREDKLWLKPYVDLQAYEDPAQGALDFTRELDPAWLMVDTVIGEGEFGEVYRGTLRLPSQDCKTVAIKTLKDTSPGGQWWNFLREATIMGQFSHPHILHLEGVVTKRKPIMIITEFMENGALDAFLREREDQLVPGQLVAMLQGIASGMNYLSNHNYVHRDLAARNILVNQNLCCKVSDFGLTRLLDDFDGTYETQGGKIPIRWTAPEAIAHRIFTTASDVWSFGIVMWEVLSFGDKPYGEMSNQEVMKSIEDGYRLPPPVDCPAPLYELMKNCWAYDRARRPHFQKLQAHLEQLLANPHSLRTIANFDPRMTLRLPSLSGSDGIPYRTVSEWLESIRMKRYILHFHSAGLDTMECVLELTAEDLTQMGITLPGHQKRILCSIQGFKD
# Chain of human Beta-secretase (BACE), BACE1 (gene 23621) (P56817 whole entry, looked up): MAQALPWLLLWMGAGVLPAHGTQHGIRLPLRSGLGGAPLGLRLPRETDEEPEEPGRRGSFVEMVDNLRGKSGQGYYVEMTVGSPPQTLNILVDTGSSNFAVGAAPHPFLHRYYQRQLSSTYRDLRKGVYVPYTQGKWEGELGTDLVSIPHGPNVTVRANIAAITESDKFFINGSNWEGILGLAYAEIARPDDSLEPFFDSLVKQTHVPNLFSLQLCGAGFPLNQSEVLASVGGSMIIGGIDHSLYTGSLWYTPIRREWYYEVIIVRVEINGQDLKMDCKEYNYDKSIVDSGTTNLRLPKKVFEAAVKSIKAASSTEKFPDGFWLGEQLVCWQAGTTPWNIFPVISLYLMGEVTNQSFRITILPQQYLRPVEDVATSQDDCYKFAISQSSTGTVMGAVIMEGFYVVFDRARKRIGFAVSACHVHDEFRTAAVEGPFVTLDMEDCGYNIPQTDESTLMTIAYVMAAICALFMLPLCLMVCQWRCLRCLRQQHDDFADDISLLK
# Chain of human Opioid Receptor Mu (Opiate Mu), OPRM1 (gene 4988) (P35372 whole entry, looked up): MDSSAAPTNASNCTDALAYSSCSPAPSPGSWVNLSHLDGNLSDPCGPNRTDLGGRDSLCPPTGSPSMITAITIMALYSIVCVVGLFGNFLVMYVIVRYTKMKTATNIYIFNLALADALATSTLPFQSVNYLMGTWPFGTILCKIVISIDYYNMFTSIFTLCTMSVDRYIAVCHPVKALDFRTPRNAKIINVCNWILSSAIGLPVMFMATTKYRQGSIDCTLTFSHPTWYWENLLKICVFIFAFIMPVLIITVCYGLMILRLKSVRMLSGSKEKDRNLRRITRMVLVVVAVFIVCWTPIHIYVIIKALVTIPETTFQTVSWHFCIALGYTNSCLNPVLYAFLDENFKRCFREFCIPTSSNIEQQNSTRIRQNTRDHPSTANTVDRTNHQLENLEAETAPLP
# Chain of D(1A) dopamine receptor (Homo sapiens) (P21728 whole entry, looked up): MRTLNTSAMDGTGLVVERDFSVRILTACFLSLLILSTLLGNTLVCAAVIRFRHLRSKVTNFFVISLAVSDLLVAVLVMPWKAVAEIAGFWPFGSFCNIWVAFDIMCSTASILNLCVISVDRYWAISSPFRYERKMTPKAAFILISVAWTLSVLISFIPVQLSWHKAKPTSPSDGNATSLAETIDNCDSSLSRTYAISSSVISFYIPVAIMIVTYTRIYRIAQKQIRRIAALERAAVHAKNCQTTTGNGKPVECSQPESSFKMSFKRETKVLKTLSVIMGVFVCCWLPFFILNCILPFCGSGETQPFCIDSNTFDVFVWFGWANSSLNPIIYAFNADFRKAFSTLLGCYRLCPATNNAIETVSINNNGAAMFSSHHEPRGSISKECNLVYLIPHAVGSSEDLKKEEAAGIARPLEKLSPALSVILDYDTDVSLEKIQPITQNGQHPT
# Chain of guinea pig Leukotriene D4 Receptor (LTD4), CYSLTR1 (gene 100135514) (Q2NNR5 whole entry, looked up): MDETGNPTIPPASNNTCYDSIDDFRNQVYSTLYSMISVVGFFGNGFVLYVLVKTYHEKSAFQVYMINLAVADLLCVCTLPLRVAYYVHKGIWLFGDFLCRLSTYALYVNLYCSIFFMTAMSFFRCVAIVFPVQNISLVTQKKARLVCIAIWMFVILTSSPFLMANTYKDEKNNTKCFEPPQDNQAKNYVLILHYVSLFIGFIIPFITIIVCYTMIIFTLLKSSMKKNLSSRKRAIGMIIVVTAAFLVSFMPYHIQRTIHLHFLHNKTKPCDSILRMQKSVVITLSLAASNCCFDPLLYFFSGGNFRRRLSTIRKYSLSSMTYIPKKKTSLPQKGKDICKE
# Chain of human Phosphodiesterase 10 (PDE10), PDE10A (gene 10846) (Q9Y233 whole entry, looked up): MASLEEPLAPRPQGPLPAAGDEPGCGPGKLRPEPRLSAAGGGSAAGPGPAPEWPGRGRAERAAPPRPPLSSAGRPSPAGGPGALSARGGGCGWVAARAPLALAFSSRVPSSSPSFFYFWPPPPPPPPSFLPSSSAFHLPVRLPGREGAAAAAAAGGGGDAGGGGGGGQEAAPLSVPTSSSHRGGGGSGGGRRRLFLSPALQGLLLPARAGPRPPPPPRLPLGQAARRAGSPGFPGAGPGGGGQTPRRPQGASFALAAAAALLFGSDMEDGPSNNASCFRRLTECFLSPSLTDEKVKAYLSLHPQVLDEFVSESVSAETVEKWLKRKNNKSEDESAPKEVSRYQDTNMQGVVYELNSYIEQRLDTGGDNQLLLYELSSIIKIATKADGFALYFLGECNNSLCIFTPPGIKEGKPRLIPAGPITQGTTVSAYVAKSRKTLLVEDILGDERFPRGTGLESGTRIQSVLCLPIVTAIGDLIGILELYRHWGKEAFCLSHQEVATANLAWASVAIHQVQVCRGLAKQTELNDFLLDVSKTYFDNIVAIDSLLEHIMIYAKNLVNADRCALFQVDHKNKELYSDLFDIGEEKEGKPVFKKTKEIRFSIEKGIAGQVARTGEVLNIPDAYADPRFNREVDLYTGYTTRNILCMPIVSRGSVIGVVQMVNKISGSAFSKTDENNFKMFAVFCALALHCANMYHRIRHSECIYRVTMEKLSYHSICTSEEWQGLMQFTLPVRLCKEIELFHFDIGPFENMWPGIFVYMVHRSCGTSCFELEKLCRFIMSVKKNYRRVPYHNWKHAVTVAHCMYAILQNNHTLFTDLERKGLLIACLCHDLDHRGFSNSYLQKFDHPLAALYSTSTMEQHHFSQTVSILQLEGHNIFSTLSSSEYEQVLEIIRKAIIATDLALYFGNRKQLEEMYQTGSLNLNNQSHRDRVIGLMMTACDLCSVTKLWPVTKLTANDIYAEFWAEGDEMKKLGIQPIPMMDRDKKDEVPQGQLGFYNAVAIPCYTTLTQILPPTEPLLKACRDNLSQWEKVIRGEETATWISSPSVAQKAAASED
# Chain of human Dual Specificity Protein Phosphatase 3 (DUSP3), DUSP3 (gene 1845) (P51452 whole entry, looked up): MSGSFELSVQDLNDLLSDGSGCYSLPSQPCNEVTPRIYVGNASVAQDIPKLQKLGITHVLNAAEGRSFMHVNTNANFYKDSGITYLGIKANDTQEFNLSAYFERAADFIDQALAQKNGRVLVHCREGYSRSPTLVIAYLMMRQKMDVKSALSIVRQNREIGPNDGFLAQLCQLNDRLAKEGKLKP
smiles,measurement,setting,value
CCCCCCCCCCCCCCCC[N+](C)(C)Cc1ccccc1,AC50,[1],5 µM (active)
same,AC50,[2],6.34 µM (active)
same,AC50,[3],4.22 µM (active)
same,outcome,[4],inactive
same,outcome,[5],inactive
same,outcome,[6],inactive
same,outcome,[7],inactive
same,AC50,[8],16.4 µM (active)
same,AC50,[9],1.57 µM (active)
same,AC50,[10],0.584 µM (active)
same,AC50,[11],2.11 µM (active)
same,AC50,[12],1.44 µM (active)
same,AC50,[13],38.6 µM (active)
same,outcome,[14],inactive
CCCCNc1ccccc1,AC50,[5],4.99 µM (active)
same,outcome,[15],inactive
C#C[C@]1(O)CC[C@H]2[C@@H]3CCc4cc(OC)ccc4[C@H]3CC[C@@]21C,AC50,[1],6.84 µM (active)
same,outcome,[12],inactive
same,outcome,[14],inactive
same,outcome,[16],inactive
CCc1ccc(C(c2ccc(CC)cc2)C(Cl)Cl)cc1,AC50,[2],3.11 µM (active)
same,outcome,[4],inactive
same,outcome,[5],inactive
same,AC50,[17],14.1 µM (active)
O[Si](c1ccccc1)(c1ccccc1)c1ccccc1,outcome,[14],inactive
CO[Si](OC)(c1ccccc1)c1ccccc1,outcome,[17],inactive
same,AC50,[9],45.6 µM (active)
CC(CCl)OP(=O)(OC(C)CCl)OC(C)CCl (stereo not given),outcome,[16],inactive
c1ccc(-c2ccccc2-c2ccccc2)cc1,outcome,[15],inactive
CCCCC(CC)COP(=O)(O)OCC(CC)CCCC (stereo not given),outcome,[16],inactive
